In PubChem BioAssay (NCI):
The panel holds about 83,000 compounds, 20% with a hit somewhere; the sample as a whole holds those more often.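 Each cell line was grown in a 96-well plate and treated with one concentration of compound for 48 hours. Values below 10 were considered active.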 Unmarked numbers belong to inactive results. Active and inactive are the calls of the source.

Key:
Assay in all cases: NCI-60 one-dose screen, 48 h (100 = growth as untreated, 0 = no growth, -100 = all killed)
Details in all cases: 10 µM unless noted
SK-MEL-2 melanoma = tested on: SK-MEL-2 melanoma
EKVX NSCLC = tested on: EKVX NSCLC
SN12C renal = tested on: SN12C renal
UO-31 renal = tested on: UO-31 renal
TK-10 renal = tested on: TK-10 renal
ACHN renal = tested on: ACHN renal
CAKI-1 renal = tested on: CAKI-1 renal
A498 renal = tested on: A498 renal
CCRF-CEM leukemia = tested on: CCRF-CEM leukemia
MOLT-4 leukemia = tested on: MOLT-4 leukemia
SR leukemia = tested on: SR leukemia
RPMI-8226 leukemia = tested on: RPMI-8226 leukemia
OVCAR-8 ovarian = tested on: OVCAR-8 ovarian
OVCAR-5 ovarian = tested on: OVCAR-5 ovarian
OVCAR-4 ovarian = tested on: OVCAR-4 ovarian
SK-OV-3 ovarian = tested on: SK-OV-3 ovarian
IGROV1 ovarian = tested on: IGROV1 ovarian
OVCAR-3 ovarian = tested on: OVCAR-3 ovarian
HS 578T breast = tested on: HS 578T breast
NCI/ADR-RES ovarian = tested on: NCI/ADR-RES ovarian

Row | Structure (SMILES) | growth (SK-MEL-2 melanoma) | growth (EKVX NSCLC) | growth (SN12C renal) | growth (UO-31 renal) | growth (TK-10 renal) | growth (ACHN renal) | growth (CAKI-1 renal) | growth (A498 renal) | growth (CCRF-CEM leukemia) | growth (MOLT-4 leukemia) | growth (SR leukemia) | growth (RPMI-8226 leukemia) | growth (OVCAR-8 ovarian) | growth (OVCAR-5 ovarian) | growth (OVCAR-4 ovarian) | growth (SK-OV-3 ovarian) | growth (IGROV1 ovarian) | growth (OVCAR-3 ovarian) | growth (HS 578T breast) | growth (NCI/ADR-RES ovarian)
1 | COc1cc(C2C(C(=O)OCc3ccccc3)=C(C)NC(C)=C2C(=O)OCc2ccccc2)cc(OC)c1OC | -6.43% (active) | 31.5% | 29.1% | 18.5% | 34.8% | 16.2% | 26.2% | 36.8% | 11.3% | -9.95% (active) | 4.89% (active) | -0.546% (active) | 34% | 68.5% | 37.6% | 27.5% | 38.7% | 35.7% | 46.4% | 26.1%
2 | C#CCO[C@H]1CC(CC#C)(CC#C)C(=O)[C@@H]2[C@H]1[C@H]1C[C@@H]3[C@@]4(C)CCC[C@@](C)(C(=O)OC)[C@@H]4CC[C@@]23C=C1C(C)C | 97.9% | 94.7% | 94.1% | -34.5% (active) | 99.2% | 72.7% | 41% | 85.7% | -41.5% (active) | 76.7% | -4.27% (active) | 54.2% | 58.4% | 92.3% | 85.2% | 95.8% | -64.2% (active) | 71.7% | 94.2% | 78.5%
3 | CNCc1cccc2c1OCCOCCOCCNS(=O)(=O)c1ccc(cc1)-c1cnc(N)c(n1)C(=O)N2 | 30% | 77.4% | 19.2% | 77.6% | 41.7% | 54.7% | 28.4% | 51.5% | 7.66% (active) | 8.14% (active) | 3.81% (active) | 65.6% | 28% | 56.3% | 50.4% | 27.9% | 24.8% | 2.52% (active) | 48.7% | 108%
4 | N#Cc1ccc(O)c(C2=NCC(Cc3ccccc3)O2)c1 (stereo not given) | 38.8% | 45% | 51.9% | 22% | 51.4% | 38.6% | 12.9% | 84.9% | 33.6% | 46.6% | 60.8% | 55.3% | 37% | 79.7% | 22.3% | 50.9% | 43.2% | 16.1% | 90.7% | 0.317% (active)
5 | COc1ccc(C2=CC(c3cc(OC)c(OC)c(OC)c3)n3ncnc3N2)cc1 (stereo not given) | 24% | 66.7% | 38.4% | 41.3% | 62% | 32.4% | 21.7% | -5.66% (active) | 13.8% | 17.3% | 10.3% | 24.4% | 5.91% (active) | 35% | 41.4% | -7.15% (active) | 22.2% | -41.4% (active) | 27% | 12.8%
6 | C=C(C)[C@@H]1CC[C@]2(C)[C@H](CC=C3[C@@H]4CC(C)(C)CC[C@]4(CO)CC[C@]32C)[C@@]1(C)CCCN | -35.7% (active) | 97.4% | -59.7% (active) | 47.7% | -45.8% (active) | -40.8% (active) | 40.3% | 80.5% | -18.4% (active) | -35.9% (active) | -52.1% (active) | -47.5% (active) | -85.1% (active) | 26% | -21.8% (active) | 82.8% | 8.73% (active) | -42% (active) | 43.4% | 49.1%
7 | COc1ccc(C(=O)/C=C/c2ccc(N3CCCCC3)cc2)cc1OC | 103% | 92.8% | 90.5% | 73.4% | 110% | 100% | 90.4% | 87.2% | 81.5% | 88.7% | 73.3% | 72.9% | 92.8% | 99.8% | 65.3% | 107% | 95.4% | 104% | 103% | 92.8%
8 | Cc1ccc(-c2nc(-c3cn(C)c4ncccc34)cs2)cc1 | -14.6% [100 µM] (active) | -13.5% [100 µM] (active) | -13.1% [100 µM] (active) | 14.8% [100 µM] | -60% [100 µM] (active) | 6.72% [100 µM] (active) | -22.9% [100 µM] (active) | -3.41% [100 µM] (active) | -4.89% [100 µM] (active) | 17.3% [100 µM] | 3.67% [100 µM] (active) | -7.33% [100 µM] (active) | -3.32% [100 µM] (active) | -5.34% [100 µM] (active) | -21.5% [100 µM] (active) | -33.7% [100 µM] (active) | -0.0952% [100 µM] (active) | -28.5% [100 µM] (active) | 13.7% [100 µM] | -24.9% [100 µM] (active)
9 | COc1ccc(CCN(CC(=O)N(CC(N)=O)C2CCC[C@@H]2OCc2ccccc2)C(=O)CN(C(=O)CN(CCc2ccc(Cl)cc2)C(=O)CN(C(=O)CN(C)Cc2ccccc2F)[C@H](C)C2CCCCC2)[C@H](C)C2CCCCC2)cc1OC (stereo not given in full) | 1.88% (active) | 30.8% | 35.3% | 37.3% | 15.6% | 28.8% | 94.7% | 32% | 7.58% (active) | -37% (active) | -37.1% (active) | -0.194% (active) | 32.2% | 49.2% | 48.9% | 38.4% | 43.4% | 32.5% | 64.3% | 79.2%
10 | O=C(O)[C@@H](Cc1ccc2ccccc2c1)NC(=O)n1c2ccccc2c2ccccc21 | 33.3% | 47.9% | 34.1% | 38.9% | 58.1% | 48.8% | 30.5% | 9.24% (active) | 13% | 24.5% | 25.7% | 9.9% (active) | 21.2% | 37.6% | 43.9% | 39.7% | 29.6% | 6% (active) | 17.4% | 7.01% (active)
11 | CN1CCN(CCOc2ccc(-c3cnc4c(-c5ccc(F)cc5)cnn4c3)cc2)CC1 | 81.8% | 76.3% | 61.6% | 32.3% | 75.1% | 46.6% | 45.5% | 74.9% | 17.6% | 8.99% (active) | 1.31% (active) | 27% | 58.1% | 83.4% | 49% | 93.1% | 48.2% | 28.4% | 56.7% | 76.5%
12 | O=C(NNC(=O)c1nc2cc(F)ccc2n2cccc12)c1cnccn1 | 67.1% | 29.2% | 40.2% | 33.3% | 62.7% | 26% | 27.9% | 19.9% | 17.1% | 15% | 21.4% | 41.3% | 24.2% | 68.3% | 28.4% | 42.1% | 35.6% | 30% | 67.8% | 20.8%
13 | CCc1ccc(CCC(=O)Nc2ncc(Cc3ccccc3)s2)o1 | 44.4% | 36.1% | 42.3% | 40.3% | 63.1% | 44.4% | 33.3% | 22.9% | 19% | 22.2% | 22.6% | 29.4% | 28.4% | 38.9% | 61.5% | 34.4% | 35.6% | -11.2% (active) | 9.99% (active) | 12.7%
14 | Cc1c2ccncc2c(C)c2c1c1cc(CO)ccc1n2C | -7.55% (active) | 1.54% (active) | 6.64% (active) | 3.77% (active) | -21.4% (active) | 0.85% (active) | 8.35% (active) | -81.7% (active) | 8.76% (active) | 6.68% (active) | -4.24% (active) | -17.1% (active) | 6.79% (active) | -15.8% (active) | -3.73% (active) | -2.65% (active) | -8.24% (active) | -24.2% (active) | 24.3% | 4.56% (active)
15 | COc1ccc(/C=C/C(c2cc(OC)c(OC)c(OC)c2)n2cncn2)cc1 (stereo not given) | 12.9% | 66% | 62% | 64.4% | 48.5% | 57.5% | 51.6% | 36.4% | 35.1% | 39.4% | 18.9% | 50.8% | 52.2% | 90.2% | 96.8% | 35.5% | 64.6% | 9.06% (active) | 51.2% | 36.3%
